Records with an inconclusive call do not appear. Active and inactive are the calls of the source. Calls come from the whole dose curve.
Key:
[1] = Primary qHTS for inhibitors of SARS-S pseudo-typed particle cell entry (AID 1479145); conditions: outcome: dose series up to 57.1 µM unless noted; note: nearly all actives have a fitted effect of over 45% in size
[2] = Primary qHTS for Huh7 cytotoxicity: counterscreen for inhibitors of MERS-S pseudotyped particle cell entry (AID 1479147); conditions: outcome: dose series up to 57.1 µM unless noted
[3] = Primary qHTS for inhibitors of MERS-S pseudo-typed particle cell entry (AID 1479149); conditions: outcome: dose series up to 57.1 µM unless noted; note: nearly all actives have a fitted effect of over 60% in size
[4] = Primary qHTS for Vero E6 cytotoxicity: counterscreen for inhibitors of SARS-S pseudo-typed particle cell entry (AID 1479150); conditions: outcome: dose series up to 57.1 µM unless noted
[5] = Cytotoxicity counterscreen for inhibitors of SARS-CoV-2 cell entry (AID 1645845); conditions: outcome: dose series up to 57.1 µM unless noted; note: nearly all actives have a fitted effect of over 50% in size
Method in brief: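 ATP-content luminescence (ATPLite 1step, 15 min RT) read after 48 h compound exposure of Expi293F cells stably expressing human ACE2; normalized to cells-only wells and media-only wells.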

[6] = Confirmatory qHTS for VERO E6 Cytotoxicity Assay: Counterscreen for SARS-CoV-2 CPE Assay (AID 1508605); note: series mostly up to about 20 µM; nearly all actives have a fitted effect of over 60% in size

Measured: Potency

COC(F)(F)C(Cl)Cl
inactive: [1] | [2] | [3] | [4] | [5]

CC(C)(C)c1ccc(CN2CCN(C(c3ccccc3)c3ccc(Cl)cc3)CC2)cc1 (stereo not drawn)
inactive: [1] | [2] | [3] | [4] | [6]

COCC1=C(C(=O)OC(C)OC(=O)OC(C)C)N2C(=O)[C@@H](NC(=O)/C(=N/OC)c3csc(N)n3)[C@H]2SC1 (stereo partly drawn)
inactive: [1] | [2] | [3] | [4]

COc1ccc(/C=C/C(=O)OCCC(C)C)cc1
inactive: [1] | [2] | [3] | [4]

CC(C)(C)NC(=O)[C@@H]1C[C@@H]2CCCC[C@H]2CN1C[C@@H](O)[C@H](Cc1ccccc1)NC(=O)[C@H](CC(N)=O)NC(=O)c1ccc2ccccc2n1
inactive: [1] | [2] | [3] | [4] | [5]

CN(C)Cc1ccccc1
inactive: [1] | [2] | [3] | [4] | [5]

From PubChem BioAssay (NCATS)
